Source: PubChem
This is a sample that favours compounds with a hit; in the whole collection about 3.5% have one here.
BoNT-F LC inh – BoNT F light chain protease inhibition. Multiplex microsphere protease cleavage assay, flow cytometry. inhibition, % at 10 µM. hit rate 0.22% among 360,000; in the data active means inhibition above about 35%, passing the limit was not always enough; inconclusive means no clear call, values can overlap the other calls
BoNT-A LC inh2 – blocks Botulinum neurotoxin A light chain protease; inhibition, % at 10 µM; hit rate 0.17% among 360,000; multiplex microsphere protease substrate cleavage, flow cytometry; AID 588499
BJeLR viability – BJeLR cell viability loss | BJeLR (HRASV12) viability, CellTiter-Glo ATP luminescence, 48 h | inhibition, % (concentration not given with the values) | hit rate 0.17% among 300,000 | AID 1554; in the data active means inhibition above about 50%; inconclusive means no clear call, values can overlap the other calls
Autofluor counter – counter-screen for toxin protease inhibitors: compound fluorescence; fluorescence intensity (concentration not given with the values); hit rate 3.1% among 360,000; AID 624483; compound autofluorescence counterscreen, microsphere flow cytometry; hits give high values; in the data active means fluorescence intensity above about 16000; inconclusive means no clear call, values can overlap the other calls
Anthrax LF inh2 – blocks Bacillus anthracis lethal factor protease; inhibition, % at 10 µM; hit rate 0.12% among 360,000; multiplex microsphere protease cleavage assay, LF
Target sequence (P15917 whole entry, looked up): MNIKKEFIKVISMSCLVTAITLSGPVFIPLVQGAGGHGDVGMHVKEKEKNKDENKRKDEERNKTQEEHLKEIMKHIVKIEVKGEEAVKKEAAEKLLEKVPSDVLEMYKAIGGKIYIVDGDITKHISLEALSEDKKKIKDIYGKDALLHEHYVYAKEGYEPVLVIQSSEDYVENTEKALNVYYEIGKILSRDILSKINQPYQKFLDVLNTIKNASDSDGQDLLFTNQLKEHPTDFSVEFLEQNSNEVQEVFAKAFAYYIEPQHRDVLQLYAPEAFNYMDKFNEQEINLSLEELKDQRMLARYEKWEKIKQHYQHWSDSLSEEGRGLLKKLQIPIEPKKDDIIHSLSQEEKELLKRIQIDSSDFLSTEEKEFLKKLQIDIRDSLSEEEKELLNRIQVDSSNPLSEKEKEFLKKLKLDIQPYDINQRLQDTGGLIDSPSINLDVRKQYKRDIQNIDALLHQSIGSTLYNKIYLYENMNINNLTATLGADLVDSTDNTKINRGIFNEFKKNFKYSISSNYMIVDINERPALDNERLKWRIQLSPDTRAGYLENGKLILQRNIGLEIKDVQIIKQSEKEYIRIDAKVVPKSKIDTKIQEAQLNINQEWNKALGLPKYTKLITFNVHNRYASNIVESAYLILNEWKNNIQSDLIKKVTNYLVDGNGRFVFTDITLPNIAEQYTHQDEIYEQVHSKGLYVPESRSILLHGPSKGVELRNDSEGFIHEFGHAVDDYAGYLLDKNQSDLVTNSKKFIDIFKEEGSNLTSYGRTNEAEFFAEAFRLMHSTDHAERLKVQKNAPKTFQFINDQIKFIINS
A number is an active result; - = inactive; ? = inconclusive; . = no result shown. Unless noted, no stated cut-off is given here; in the data, active means inhibition above about 30%; inconclusive means no clear call, values can overlap the other calls; inactive means below that.

SMILES | BoNT-F LC inh | BoNT-A LC inh2 | BJeLR viability | Autofluor counter | Anthrax LF inh2
COc1ccc(Cl)cc1NC(=S)NC1CCCC1 | - | - | - | - | -
O=C1C2C3C=CC(C3)C2C(=O)N1CN(Cc1ccccc1)CN1C(=O)C2C3C=CC(C3)C2C1=O (configuration not stated) | - | - | - | 16805 | -
CCC(C)NC(=O)c1ccc(CSCc2ccc(Cl)cc2)o1 (configuration not stated) | - | - | - | - | -
C=CCSc1nc(C)cc(/C=C\c2ccccc2)c1C#N | - | ? | - | 21811 | -
CSCC[C@H](NC(=O)Cc1ccc(Cl)cc1)C(=O)N1CCC2(CC1)NCCc1[nH]cnc12 | - | - | - | - | -
Cc1ccc(Cc2c(-c3ccccc3)nc3cc(C)c(Br)c(C)n23)cc1 | - | - | . | - | -
CCOC(=O)C1CCCN(C(=O)c2cc(C)oc2C)CC1 (configuration not stated) | - | - | . | - | -
CCc1ccc(CN(C)CCc2ccccn2)cc1 | - | ? | - | 16273 | -
O=C(NCc1cccs1)c1ccc2sc([C@@H]3O[C@H](CO)[C@H](O)[C@H](O)[C@H]3O)nc2c1 | - | - | . | - | -
COCCNC(=O)C1(C)CCN(C(=O)c2ccc(C(F)(F)F)nc2C)C1 (configuration not stated) | - | - | . | - | -
Cc1ccc(C[n+]2c(-c3ccc(C)cc3)cc(-c3ccc(C)cc3)cc2-c2ccc(C)cc2)cc1 | - | - | 60 | - | -
COCCn1c(N)c(S(=O)(=O)c2cccs2)c2nc3ccccc3nc21 | - | - | - | - | -
CC1(C(=O)Nc2nnc(SCc3ccccc3)s2)Cc2ccccc2C(=O)O1 (configuration not stated) | - | - | - | 22013 | -
COc1ccccc1NC(=O)CSc1nnnn1-c1ccc(C(=O)O)cc1 | - | - | - | - | -
O=C(C/C=N/OCc1ccc(Cl)cc1Cl)c1ccccc1 | . | . | - | . | .
O=C(c1ccccc1)c1ccc(OCC(O)CN2CCN(S(=O)(=O)N3CCCCC3)CC2)cc1 (configuration not stated) | - | - | - | 23589 | -
CCOC(=O)N1CCC(NC(=O)c2ccc(CNS(=O)(=O)c3ccc(F)cc3)cc2)CC1 | - | - | - | 17979 | -
O=C1NC[C@H](CC2CCCCC2)N(CCC23CC4CC(CC(C4)C2)C3)C1=O | - | - | . | - | -
CC(C)Cn1nc(NC(=O)c2ccco2)c2cc3ccccc3nc21 | - | - | - | - | -
CCOC(=O)Cc1csc(NC(=O)c2csc(C)c2)n1 | - | - | - | 20408 | -
COc1ccc(-n2c(SCC(=O)Nc3nccs3)nnc2-c2ccc(Cl)cc2)cc1 | - | - | . | - | -
Cc1cccc(C)c1-n1c(C)nn(Cc2ccc([N+](=O)[O-])cc2)c1=O | - | - | - | - | -
CC(=O)C1CCC2C3CC(C)C4(O)CC(=O)CCC4(C)C3C(O)CC12C (configuration not stated) | - | - | . | - | -
COC(=O)CSc1nnc2n1C(C)(C)Cc1ccccc1-2 | - | - | - | 16446 | -
O=C(c1ccccc1)c1ccc(OCC(O)CN2CCCCC2)cc1 (configuration not stated) | - | - | - | - | -
SMILES | BoNT-F LC inh | BoNT-A LC inh2 | BJeLR viability | Autofluor counter | Anthrax LF inh2
C[C@@H](c1ccccc1)N1C[C@@H](COCc2ccccc2)Oc2cc(N3CCC[C@@H]3CO)ccc2S1(=O)=O | - | - | . | - | -
CC(Sc1nnc(CNc2cccc3ccccc23)n1-c1ccccc1)C(=O)N/N=C/c1ccco1 (configuration not stated) | . | . | - | . | .
O=C(C[C@@H]1C/C=C\CC[C@H](Cc2ccc(F)cc2)C(=O)OC[C@@H](Cc2ccccc2)NC1=O)NCCO | - | - | . | - | -
CCN(CC)c1ccc(Nc2nc(N3CCOCC3)c3ccccc3n2)cc1 | - | - | - | 20077 | -
O=C(CSc1nnc2scc(-c3ccccc3)n12)Nc1ccc2c(c1)OCCO2 | - | ? | - | 16931 | -
COC(=O)c1ccc(CS(=O)(=O)c2ccc(C)cc2)cc1 | - | ? | - | 21233 | -
COc1ccc(N(CC(=O)NCc2ccc(Cl)cc2)S(=O)(=O)c2c(C)noc2C)cc1 | - | - | - | - | -
O=C(CSc1nc2ccccc2c(=O)n1CCC(=O)N1CCCCC1)NCc1ccccc1 | - | ? | - | 23326 | -
CC(=O)Nc1cccc(-c2ccnc3c2CC(C)(C(=O)NCc2ccc(F)c(F)c2)O3)c1 (configuration not stated) | - | - | . | - | -
c1ccc2nc(-c3nc4ccccc4o3)ccc2c1 | - | - | 53 | - | -
Cc1scc(C(=O)N2CCN(S(C)(=O)=O)CC2)c1-c1ccccc1 | - | ? | - | 24362 | -
CSc1nc2ccc(S(=O)(=O)N(C)C)cc2s1 | - | ? | - | 20777 | -
COC(=O)C[C@H]1C[C@H]2c3cc(NC(=O)NC4CCCC4)ccc3O[C@H]2[C@@H](CO)O1 | - | - | . | - | -
COc1ccc(/C(N)=N/OC(=O)CN(C)S(=O)(=O)c2ccccc2)cc1 | - | - | . | - | -
Cc1cc(NS(=O)(=O)c2ccc(NC(=O)c3oc4ccccc4c3C)cc2)no1 | - | - | - | 22342 | -
COc1ccc(C(=O)N(CC2CCCO2)C(C(=O)NC2CCCC2)c2ccc(Cl)cc2)cc1OC (configuration not stated) | - | - | - | 21196 | -
O=C(CSc1nnnn1-c1ccccc1)NCc1cccs1 | - | - | - | 16730 | -
CCOC(=O)c1cnc(-n2nc(C)cc2C)nc1N(C)C | - | - | - | 22817 | -
Cc1ccc(-c2csc3nnc(SCC(=O)NCc4ccc5c(c4)OCO5)n23)cc1 | - | - | - | - | -
CCCCOc1ccc(Cl)cc1CSc1nnc(CC)n1N | - | - | - | 24086 | -
Cc1ccc(/C=N/NS(=O)(=O)c2ccc([N+](=O)[O-])cc2)o1 | - | - | - | - | -
Nc1cc(=O)[nH]c(=S)n1-c1cccc(C(F)(F)F)c1 | - | - | - | 16135 | -
O=C(O)CC(C(=O)Nc1ccc(Cl)c(Cl)c1)C1CCCO1 (configuration not stated) | - | - | - | - | -
c1ccc(Cn2nnc3c(N4CCc5ccccc5C4)ncnc32)cc1 | - | - | - | 20729 | -
CCOC(=O)c1sc2nc(CC(=O)OC)nc(NCCN3CCOCC3)c2c1C | - | - | - | - | -
SMILES | BoNT-F LC inh | BoNT-A LC inh2 | BJeLR viability | Autofluor counter | Anthrax LF inh2
Cn1c(=O)n(-c2cccc(Cl)c2)c(=O)c2c3c(sc21)COC(C)(C)C3 | - | - | - | 17764 | -
CN(C)C(=O)c1ccc(NC(=O)c2cncc(Br)c2)cc1 | - | - | - | 21882 | -
c1csc(-c2nnc(Cc3cccc4ccccc34)o2)c1 | - | ? | - | 23714 | -
CC1(C)CC(=O)C(C=NCCN2CCN(C(=O)Cc3ccc(F)cc3)CC2)=C(O)C1 | - | - | - | 19988 | -
CCOC(=O)c1c(N)nn(C(=O)C(C)C)c1-c1ccc(OC)cc1 | - | - | - | 16326 | -
CCCC(NC(=S)NCC1CCCO1)C12CC3CC(CC(C3)C1)C2 (configuration not stated) | - | - | - | - | -
O=C(CCNC(=O)c1ccc(Br)o1)NC1CCCC1 | - | ? | - | 16174 | -
